Reference: PubChem BioAssay
The source made the active and inactive calls. Unless noted, no rule for the calls is given here.

Key:
[1] = test system: Wnt5a (protein binding on small-molecule microarray); test: small molecules binding Wnt5a protein – biophysical, small-molecule microarray, 635/667 nm fluorescence, primary screen (AID 1142); settings: 635 nm fluorescence, higher = more signal;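 also: fluorescence read at 667 nm with signal to noise per printed feature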
[2] = ATP-based viability of Huh7 replicon cells – cell-based, CellTiter-Glo luminescence, basal, 48 h, cytotoxicity control for HCV replication inhibitor project, primary screen (AID 1143); settings: higher = more signal, called active from +8 up or from −8 down;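 also: Huh7 hepatoma cells carrying a hepatitis C replication reporter with no stimulus; test concentration not given here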
[3] = Pseudomonas biofilm growth suppression – PAO1 strain, BacTiter-Glo luminescence, LB-PBS, primary screen (AID 1144); settings: P. aeruginosa PAO1 biofilm, 12 h, higher = more signal
[4] = basal CRE-LacZ reporter activity in PC12 – cell-based, unstimulated, primary screen (AID 1145); settings: no forskolin, luminescence, 4.5 h, higher = more signal, called active from +8 up or from −8 down
[5] = forskolin-driven CRE-LacZ activity in PC12 – cell-based, CRE-LacZ reporter, forskolin-stimulated, primary screen (AID 1146); settings: luminescence, 4.5 h, higher = more signal, called active from +8 up or from −8 down;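 also: PC12 cells with 6xCRE LacZ reporter stimulated by forskolin 10 µM; beta-galactosidase reporter signal reflecting CREB driven transcription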
[6] = target: Streptavidin (Streptomyces avidinii) (UniProt P22629); test: compounds binding control protein streptavidin – biophysical, small-molecule microarray, 635/667 nm fluorescence, artefact control for SMM compound annotation, primary screen (AID 1147); settings: higher = more signal;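 also: signal reflects streptavidin binding to arrayed compounds as a control protein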
Sequence of Streptavidin (Streptomyces avidinii) (P22629 whole entry, looked up): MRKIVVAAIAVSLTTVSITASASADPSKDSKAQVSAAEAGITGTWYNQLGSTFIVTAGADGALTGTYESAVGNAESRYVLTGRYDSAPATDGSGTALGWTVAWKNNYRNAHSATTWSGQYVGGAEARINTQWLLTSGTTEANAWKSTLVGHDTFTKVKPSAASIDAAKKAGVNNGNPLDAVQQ

[7] = probe aInhba binding on compound microarray – biochemical, small-molecule microarray, 635/667 nm fluorescence, primary screen (AID 1148); settings: higher = more signal;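 also: score merges 667nm spot fluorescence with signal-to-noise for antibody binding to printed compounds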
Torsin-1A (Homo sapiens) [8] = target: Torsin-1A (Homo sapiens) (UniProt O14656); test: TOR1A wild-type binding on microarray – cell lysate, small-molecule microarray, lysate, 635/667 nm, primary screen (AID 1149); settings: COS7 hTOR1A-WT lysate, 635 nm fluorescence, higher = more signal
Sequence of Torsin-1A (Homo sapiens) (O14656 whole entry, looked up): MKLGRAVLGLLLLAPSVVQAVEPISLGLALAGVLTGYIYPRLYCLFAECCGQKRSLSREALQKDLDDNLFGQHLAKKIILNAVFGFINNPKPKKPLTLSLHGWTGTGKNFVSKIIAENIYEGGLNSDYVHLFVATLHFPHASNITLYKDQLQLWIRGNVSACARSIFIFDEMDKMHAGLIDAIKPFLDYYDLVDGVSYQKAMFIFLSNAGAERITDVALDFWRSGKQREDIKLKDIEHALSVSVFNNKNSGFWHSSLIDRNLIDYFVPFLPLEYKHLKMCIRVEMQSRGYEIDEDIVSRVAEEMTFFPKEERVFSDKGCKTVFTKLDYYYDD

Torsin-1A (Homo sapiens) [9] = target: Torsin-1A (Homo sapiens) (UniProt O14656); test: torsin A mutant lysate binding on microarrays – cell lysate, small-molecule microarray, COS7 lysate, 635/667 nm fluorescence, primary screen (AID 1150); settings: COS7 hTOR1A mutant lysate, 635 nm fluorescence, higher = more signal;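 also: score pools 667 nm emission and signal to noise measuring lysate protein binding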
[10] = test system: Sonic hedgehog protein (Shh); test: Sonic hedgehog microarray binding compounds – biochemical, small-molecule microarray, 635/667 nm fluorescence, primary screen (AID 1151); settings: 635 nm fluorescence, higher = more signal;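 also: Shh protein binding to compounds spotted on small-molecule microarray slides; score combines spot fluorescence intensity with signal-to-noise across triplicate slides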
[11] = optical density shifts of acrAB sulA E. coli – strain DRC41, OD650, 48 h, E. coli filamentation inducer project, primary screen (AID 1152); settings: higher = more signal, called active from +8 up or from −8 down;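 also: E. coli MC1000 strain DRC41 lacking acrAB efflux pump and sulA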
[12] = probe aLefty1 binding on compound microarray – biochemical, small-molecule microarray, 635/667 nm fluorescence, primary screen (AID 1153); settings: higher = more signal;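 also: score merges spot fluorescence with signal-to-noise ratio from the scanned slide images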
[13] = plasmodial surface anion channel blockers, osmotic lysis – cell-based, P. falciparum Indochina, OD700, 1 h, primary screen (AID 1154); settings: P. falciparum Indochina infected RBC osmotic lysis, higher = more signal, called active from +8 up or from −8 down
[14] = plasmodial surface anion channel blockers, osmotic lysis – cell-based, P. falciparum Indochina, OD700, 2 h, primary screen (AID 1155);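 also: lysis reports solute entry through the parasite surface anion channel PSAC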; settings: P. falciparum Indochina infected erythrocytes, higher = more signal, called active from +8 up or from −8 down
[15] = changes in parasitized red cell lysis, either direction – P. falciparum Indochina, OD700, 3 h, PSAC antagonist project, primary screen (AID 1156); settings: P. falciparum-infected erythrocytes, osmotic lysis, higher = more signal, called active from +8 up or from −8 down
[16] = plasmodial surface anion channel blockers, osmotic lysis – cell-based, P. falciparum Indochina, OD700, 18 h, primary screen (AID 1157); settings: P. falciparum Indochina infected erythrocytes, osmotic lysis OD700, 18 h; higher = more signal, called active from +8 up or from −8 down
[17] = S6 kinase pathway phospho-S6 level changes – cell-based, A549, cytoblot, luminescence, serum-stimulated, primary screen (AID 1158); settings: 5 h, higher = more signal;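 also: serum-stimulated A549 lung adenocarcinoma cells; signal is phosphorylated S6 detected by cytoblot immunostaining with HRP secondary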
[18] = target: NADPH oxidase 2 (Homo sapiens) (UniProt P04839); test: compounds shifting NOX2 Amplex Red fluorescence – cell-based, HEK293-NOX2, PMA-stimulated, NOX inhibitor project, primary screen (AID 1159); settings: 45 min, higher = more signal, called active from +8 up or from −8 down; also: test concentration not given here
Sequence of NADPH oxidase 2 (Homo sapiens) (P04839 whole entry, looked up): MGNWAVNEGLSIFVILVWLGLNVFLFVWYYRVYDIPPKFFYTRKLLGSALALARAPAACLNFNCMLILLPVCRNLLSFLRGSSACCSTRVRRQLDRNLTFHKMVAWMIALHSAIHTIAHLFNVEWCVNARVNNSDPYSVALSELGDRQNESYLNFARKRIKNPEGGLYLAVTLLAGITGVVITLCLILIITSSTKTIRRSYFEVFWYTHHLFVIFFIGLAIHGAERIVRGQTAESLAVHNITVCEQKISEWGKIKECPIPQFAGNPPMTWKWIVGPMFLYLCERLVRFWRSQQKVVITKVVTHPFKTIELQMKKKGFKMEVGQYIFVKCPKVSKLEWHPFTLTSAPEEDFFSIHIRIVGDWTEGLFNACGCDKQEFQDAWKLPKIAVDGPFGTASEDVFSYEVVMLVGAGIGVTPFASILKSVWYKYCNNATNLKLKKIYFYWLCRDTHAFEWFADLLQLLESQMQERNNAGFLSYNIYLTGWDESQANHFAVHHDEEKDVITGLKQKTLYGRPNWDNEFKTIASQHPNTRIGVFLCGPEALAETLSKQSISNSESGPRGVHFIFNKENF

[19] = target: NADPH oxidase 4 (Homo sapiens) (UniProt Q9NPH5); test: compounds shifting NOX4 Amplex Red fluorescence – cell-based, HEK293-NOX4, tetracycline-induced, NOX inhibitor project, primary screen (AID 1160); settings: HEK293-NOX4, Amplex Red H2O2 fluorescence, 45 min; higher = more signal, called active from +8 up or from −8 down
Sequence of NADPH oxidase 4 (Homo sapiens) (Q9NPH5 whole entry, looked up): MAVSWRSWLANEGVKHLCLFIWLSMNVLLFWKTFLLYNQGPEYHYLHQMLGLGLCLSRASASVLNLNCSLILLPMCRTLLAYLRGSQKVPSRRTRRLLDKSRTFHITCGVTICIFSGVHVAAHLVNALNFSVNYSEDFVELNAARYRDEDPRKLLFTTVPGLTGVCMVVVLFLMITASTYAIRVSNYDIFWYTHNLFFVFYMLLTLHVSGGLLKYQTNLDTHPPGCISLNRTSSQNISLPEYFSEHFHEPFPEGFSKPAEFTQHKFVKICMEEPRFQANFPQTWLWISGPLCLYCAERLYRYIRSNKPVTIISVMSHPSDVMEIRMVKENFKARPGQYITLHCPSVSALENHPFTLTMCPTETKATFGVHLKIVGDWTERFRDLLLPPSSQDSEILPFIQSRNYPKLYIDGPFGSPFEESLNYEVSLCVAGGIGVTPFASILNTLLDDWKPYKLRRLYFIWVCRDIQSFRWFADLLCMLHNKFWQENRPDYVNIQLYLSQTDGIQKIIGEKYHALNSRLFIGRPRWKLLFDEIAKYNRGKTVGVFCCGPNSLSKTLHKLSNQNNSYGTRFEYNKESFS

[20] = target: NADPH oxidase 5 (Homo sapiens) (UniProt Q96PH1); test: compounds shifting NOX5 Amplex Red fluorescence – cell-based, HEK293-NOX5, NOX inhibitor project, primary screen (AID 1161); settings: HEK293-NOX5, ionomycin, 45 min, higher = more signal
Sequence of NADPH oxidase 5 (Homo sapiens) (Q96PH1 whole entry, looked up): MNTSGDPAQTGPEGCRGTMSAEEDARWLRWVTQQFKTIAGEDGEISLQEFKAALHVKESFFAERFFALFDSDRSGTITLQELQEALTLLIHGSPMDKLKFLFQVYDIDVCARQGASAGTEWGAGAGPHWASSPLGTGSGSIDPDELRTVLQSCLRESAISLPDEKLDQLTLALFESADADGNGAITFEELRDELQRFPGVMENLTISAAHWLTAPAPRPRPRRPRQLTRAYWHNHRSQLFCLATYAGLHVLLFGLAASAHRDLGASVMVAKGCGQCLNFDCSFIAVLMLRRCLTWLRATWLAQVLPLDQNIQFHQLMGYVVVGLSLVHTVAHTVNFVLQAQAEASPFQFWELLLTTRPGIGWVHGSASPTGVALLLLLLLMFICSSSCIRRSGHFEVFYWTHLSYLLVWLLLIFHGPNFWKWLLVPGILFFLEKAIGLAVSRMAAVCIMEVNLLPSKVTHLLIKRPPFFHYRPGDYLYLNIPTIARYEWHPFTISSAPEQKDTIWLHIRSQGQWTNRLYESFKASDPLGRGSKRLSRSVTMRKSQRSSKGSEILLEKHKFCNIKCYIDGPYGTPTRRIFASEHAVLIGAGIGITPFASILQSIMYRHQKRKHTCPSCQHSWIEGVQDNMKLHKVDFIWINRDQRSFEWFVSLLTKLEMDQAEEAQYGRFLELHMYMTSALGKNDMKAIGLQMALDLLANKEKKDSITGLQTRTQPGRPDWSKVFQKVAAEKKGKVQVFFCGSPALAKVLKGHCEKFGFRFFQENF

For `CON=C(C)CCC(=O)OC[C@H]1O[C@H](C#Cc2ccccc2)C=C[C@@H]1Oc1ccc(C)cc1`, the composite z-score [1] was 0.0488, the z-score [2] was -1.85 (inactive) and the z-score [3] was -0.0775 (inactive). The z-score [4] was 0.415 (inactive), the z-score [5] was 1.24 (inactive) and the composite z-score [6] was 0.0457. It also gave a composite z-score [7] of -0.016, a composite z-score (Torsin-1A (Homo sapiens) [8]) of 0.552 and a composite z-score (Torsin-1A (Homo sapiens) [9]) of -0.0451. The composite z-score [10] was 0.597, the z-score [11] was -2.47 (inactive) and the composite z-score [12] was -0.0141. For the same compound, the z-score [13] was 2.13 (inactive), the z-score [14] was 0.277 (inactive) and the z-score [15] was -0.73 (inactive). For the same compound, the z-score [16] was 0.073 (inactive), the z-score [17] was -0.57 and the z-score [18] was -2.16 (inactive). For the same compound, the z-score [19] was -2.25 (inactive) and the z-score [20] was -0.0339.
In the case of `CCc1cc2c(nc1CC)CCN(CCC(C)=NOCC[C@@H]1C=C[C@H](OC(C)=O)[C@@H](COC(C)=O)O1)C2`, the composite z-score [1] is reported as 0.257, the z-score [2] is reported as 0.0095 (inactive) and the z-score [3] is reported as -0.0152 (inactive). For the same compound, the z-score [4] was 3.88 (inactive), the z-score [5] was 0.329 (inactive) and the composite z-score [6] was 1.78. The composite z-score [7] was 0.127, the composite z-score (Torsin-1A (Homo sapiens) [8]) was 2.66 and the composite z-score (Torsin-1A (Homo sapiens) [9]) was 1.66. The composite z-score [10] was 1.32, the z-score [11] was -0.842 (inactive) and the composite z-score [12] was 0.245. For the same compound, the z-score [13] was 1.86 (inactive), the z-score [14] was 0.724 (inactive) and the z-score [15] was 0.77 (inactive). The z-score [16] was 0.269 (inactive), the z-score [17] was -1.04 and the z-score [18] was -0.572 (inactive). For the same compound, the z-score [19] was 0.615 (inactive) and the z-score [20] was 1.65.
With `CO[C@H]1COC(=O)CC=C[C@H](C)[C@H](OC)COC(=O)[C@@H](C)NC(=O)CC=C[C@@H]1C` the composite z-score [1] was -0.0492, the z-score [2] was -0.379 (inactive) and the z-score [3] was -0.727 (inactive). For the same compound, the z-score [4] was 0.276 (inactive), the z-score [5] was 0.314 (inactive) and the composite z-score [6] was -0.201. For the same compound, the composite z-score [7] was -0.179, the composite z-score (Torsin-1A (Homo sapiens) [8]) was 2.9 and the composite z-score (Torsin-1A (Homo sapiens) [9]) was 1.82. The composite z-score [10] was 2.06, the z-score [11] was -0.619 (inactive) and the composite z-score [12] was -0.0939. For the same compound, the z-score [13] was -0.89 (inactive), the z-score [14] was -1.35 (inactive) and the z-score [15] was -0.14 (inactive). The z-score [16] was -1.92 (inactive), the z-score [17] was -0.365 and the z-score [18] was -0.677 (inactive). The z-score [19] was 0.557 (inactive) and the z-score [20] was 0.197.
With `COC(=O)CC=C1c2ccccc2[C@H](OC)[C@H]1C` the composite z-score [1] was 0.0034, the z-score [2] was 0.553 (inactive) and the z-score [3] was 0.624 (inactive). The z-score [4] was 0.478 (inactive), the z-score [5] was 0.345 (inactive) and the composite z-score [6] was -0.0324. For the same compound, the composite z-score [7] was 0.0275, the composite z-score (Torsin-1A (Homo sapiens) [8]) was 0.399 and the composite z-score (Torsin-1A (Homo sapiens) [9]) was -0.127. The composite z-score [10] was 0.103, the z-score [11] was 0.101 (inactive) and the composite z-score [12] was -0.326. For the same compound, the z-score [13] was 0.0311 (inactive), the z-score [14] was 0.269 (inactive) and the z-score [15] was -0.0239 (inactive). For the same compound, the z-score [16] was -0.0463 (inactive), the z-score [17] was -0.882 and the z-score [18] was 0.457 (inactive). For the same compound, the z-score [19] was 0.644 (inactive) and the z-score [20] was 0.199.
For `COC(=O)[C@@H]1CC[C@H](C)[C@@H](c2ccc(C)cc2)N1C(=O)c1ccc(C=NOC[C@@H](O)[C@H]2O[C@@H]3OC(C)(C)O[C@@H]3[C@H]2O)cc1`, the composite z-score [1] was 0.0258, the z-score [2] was 0.48 (inactive) and the z-score [3] was -0.0399 (inactive). For the same compound, the z-score [4] was 9.08 (active), the z-score [5] was 0.413 (inactive) and the composite z-score [6] was 0.54. The composite z-score [7] was 0.31, the composite z-score (Torsin-1A (Homo sapiens) [8]) was 0.215 and the composite z-score (Torsin-1A (Homo sapiens) [9]) was 0.277. For the same compound, the composite z-score [10] was 0.241, the z-score [11] was 1.44 (inactive) and the composite z-score [12] was 0.0313. For the same compound, the z-score [13] was 0.465 (inactive), the z-score [14] was 0.364 (inactive) and the z-score [15] was 0.107 (inactive). The z-score [16] was 0.342 (inactive), the z-score [17] was -0.924 and the z-score [18] was 0.659 (inactive). The z-score [19] was 0.589 (inactive) and the z-score [20] was 0.417.
For `CCN1C(=O)[C@H]2[C@H]3[C@H](O)[C@H](O)CC(=NNC(=O)OCc4ccccc4)[C@@H]3CC[C@H]2C1=O`, the composite z-score [1] was 0.0743, the z-score [2] was 0.235 (inactive) and the z-score [3] was 0.511 (inactive). For the same compound, the z-score [4] was -0.746 (inactive), the z-score [5] was -0.506 (inactive) and the composite z-score [6] was 0.131. It also gave a composite z-score [7] of -0.0986, a composite z-score (Torsin-1A (Homo sapiens) [8]) of -0.425 and a composite z-score (Torsin-1A (Homo sapiens) [9]) of 0.151. The composite z-score [10] was 0.475, the z-score [11] was -0.0098 (inactive) and the composite z-score [12] was 0.122. For the same compound, the z-score [13] was -0.0022 (inactive), the z-score [14] was -0.51 (inactive) and the z-score [15] was -0.698 (inactive). The z-score [16] was -0.0637 (inactive), the z-score [17] was -0.376 and the z-score [18] was 0.424 (inactive). For the same compound, the z-score [19] was 0.525 (inactive) and the z-score [20] was 0.296.
In the case of `COC(=O)CC=C[C@@H](C)[C@@H](C=NOC(C)CN1CCCCc2nc(C)c(C)cc21)NS(=O)(=O)c1ccc(C)cc1` (stereo not given in full), the composite z-score [1] is reported as 0.104, the z-score [2] is reported as 0.453 (inactive) and the z-score [3] is reported as 0.89 (inactive). The z-score [4] was -0.882 (inactive), the z-score [5] was 0.877 (inactive) and the composite z-score [6] was -0.343. For the same compound, the composite z-score [7] was -0.0221, the composite z-score (Torsin-1A (Homo sapiens) [8]) was 1.05 and the composite z-score (Torsin-1A (Homo sapiens) [9]) was 0.705. The composite z-score [10] was 0.56, the z-score [11] was 0.599 (inactive) and the composite z-score [12] was 0.236. For the same compound, the z-score [13] was -0.193 (inactive), the z-score [14] was 0.36 (inactive) and the z-score [15] was 0.151 (inactive). For the same compound, the z-score [16] was 0.0733 (inactive), the z-score [17] was -0.134 and the z-score [18] was -0.397 (inactive). The z-score [19] was 0.339 (inactive) and the z-score [20] was 0.266.
